# Results reported in paper PMC7862700, “An all-to-all approach to the identification of sequence-specific readers for epigenetic DNA modifications on cytosine”.
# What was measured:
# Assay in all cases: DAPPL (digital affinity profiling via proximity ligation, sequencing); 10 mM Tris-HCl pH 7.5, 50 mM NaCl, 1 mM DTT, 4% glycerol, room temperature, 30 min; GST-TFs on glutathione beads, 16-mer random dsDNA library, 0.1% formaldehyde crosslink after washing; high values mean tight binding
# FLI1 = biological target: T1, FLI1 (Homo sapiens, UniProt Q01543 1-452); conditions: protein: recombinant; tags: N-terminal GST; dsDNA, one strand shown
# T1 sequence: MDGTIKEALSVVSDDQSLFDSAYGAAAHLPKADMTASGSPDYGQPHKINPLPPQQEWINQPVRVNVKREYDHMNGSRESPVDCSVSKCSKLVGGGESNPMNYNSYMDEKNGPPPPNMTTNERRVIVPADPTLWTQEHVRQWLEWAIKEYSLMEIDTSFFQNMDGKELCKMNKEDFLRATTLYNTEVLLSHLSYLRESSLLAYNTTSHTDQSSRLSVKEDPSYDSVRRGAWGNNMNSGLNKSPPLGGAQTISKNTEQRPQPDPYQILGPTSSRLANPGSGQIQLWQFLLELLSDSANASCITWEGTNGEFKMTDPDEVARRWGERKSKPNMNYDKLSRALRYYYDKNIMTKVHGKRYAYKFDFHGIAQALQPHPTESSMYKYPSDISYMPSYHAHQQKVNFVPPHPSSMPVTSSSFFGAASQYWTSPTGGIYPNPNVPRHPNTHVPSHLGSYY
# Procedure, shortened: (§1)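 Pools were built from human transcription factors expressed in yeast as GST fusions, captured on glutathione beads and DNA-barcoded, along with a tag-only sample. Incubation with 200 nmole of a 16-mer random double-stranded DNA library lasted 30 min at room temperature in Tris/NaCl/DTT/glycerol buffer, and was followed by washing, 0.1% formaldehyde crosslinking, proximity ligation, PCR amplification and Illumina NextSeq500 sequencing. Binding signal is the quotient of each hexamer's read frequency for a factor and its frequency for the tag-only sample.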
# ELK1 = biological target: T2, ELK1 (Homo sapiens, UniProt P19419 1-428); conditions: protein: recombinant; tags: N-terminal GST; dsDNA, one strand shown
# T2 sequence: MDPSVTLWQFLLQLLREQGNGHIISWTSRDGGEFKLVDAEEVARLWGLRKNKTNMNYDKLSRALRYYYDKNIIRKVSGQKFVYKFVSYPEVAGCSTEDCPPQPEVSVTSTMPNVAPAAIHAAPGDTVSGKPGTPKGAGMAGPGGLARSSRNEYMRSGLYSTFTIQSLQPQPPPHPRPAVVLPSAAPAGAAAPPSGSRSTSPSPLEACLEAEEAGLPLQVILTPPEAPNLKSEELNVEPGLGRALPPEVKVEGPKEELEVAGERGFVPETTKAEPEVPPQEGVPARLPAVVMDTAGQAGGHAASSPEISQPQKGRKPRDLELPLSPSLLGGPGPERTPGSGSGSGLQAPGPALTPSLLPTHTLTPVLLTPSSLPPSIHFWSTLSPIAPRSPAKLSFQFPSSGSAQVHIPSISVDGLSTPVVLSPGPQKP
# Procedure, shortened: as §1
# GABPA = biological target: T3, GABPA (Homo sapiens, UniProt Q06546 1-454); conditions: protein: recombinant; tags: N-terminal GST; dsDNA, one strand shown
# T3 sequence: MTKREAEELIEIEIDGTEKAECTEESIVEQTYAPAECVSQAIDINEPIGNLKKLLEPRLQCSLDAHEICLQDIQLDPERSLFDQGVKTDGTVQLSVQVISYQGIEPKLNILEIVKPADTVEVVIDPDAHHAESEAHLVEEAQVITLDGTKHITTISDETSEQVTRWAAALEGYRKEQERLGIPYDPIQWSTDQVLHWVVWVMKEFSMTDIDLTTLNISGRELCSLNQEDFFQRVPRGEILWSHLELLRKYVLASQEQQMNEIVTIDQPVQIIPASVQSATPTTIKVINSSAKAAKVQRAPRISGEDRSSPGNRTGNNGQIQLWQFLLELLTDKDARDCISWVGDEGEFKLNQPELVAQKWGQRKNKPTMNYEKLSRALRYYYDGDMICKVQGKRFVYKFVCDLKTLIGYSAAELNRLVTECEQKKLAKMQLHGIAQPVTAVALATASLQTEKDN
# Procedure, shortened: as §1
# ERG = biological target: T4, ERG (Homo sapiens, UniProt P11308 1-479); conditions: protein: recombinant; tags: N-terminal GST; dsDNA, one strand shown
# T4 sequence: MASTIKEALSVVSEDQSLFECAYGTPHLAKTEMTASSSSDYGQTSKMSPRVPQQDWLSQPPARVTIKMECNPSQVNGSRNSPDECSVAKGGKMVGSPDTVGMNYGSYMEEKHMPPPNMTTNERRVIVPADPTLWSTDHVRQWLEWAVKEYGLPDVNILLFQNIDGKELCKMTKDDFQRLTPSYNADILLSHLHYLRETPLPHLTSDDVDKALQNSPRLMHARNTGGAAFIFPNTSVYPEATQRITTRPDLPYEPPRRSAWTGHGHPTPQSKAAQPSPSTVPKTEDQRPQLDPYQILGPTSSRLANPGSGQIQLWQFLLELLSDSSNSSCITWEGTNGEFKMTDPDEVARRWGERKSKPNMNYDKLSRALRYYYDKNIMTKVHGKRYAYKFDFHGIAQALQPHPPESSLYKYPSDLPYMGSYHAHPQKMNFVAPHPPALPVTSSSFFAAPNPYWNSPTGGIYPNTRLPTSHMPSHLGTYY
# Procedure, shortened: as §1
# ELF1 = ELF1 (Homo sapiens, UniProt P32519 1-619); conditions: protein: recombinant; tags: N-terminal GST; dsDNA, one strand shown
# Procedure, shortened: as §1
# EHF = biological target: T5, EHF (Homo sapiens, UniProt Q9NZC4 1-300); conditions: protein: recombinant; tags: N-terminal GST; dsDNA, one strand shown
# T5 sequence: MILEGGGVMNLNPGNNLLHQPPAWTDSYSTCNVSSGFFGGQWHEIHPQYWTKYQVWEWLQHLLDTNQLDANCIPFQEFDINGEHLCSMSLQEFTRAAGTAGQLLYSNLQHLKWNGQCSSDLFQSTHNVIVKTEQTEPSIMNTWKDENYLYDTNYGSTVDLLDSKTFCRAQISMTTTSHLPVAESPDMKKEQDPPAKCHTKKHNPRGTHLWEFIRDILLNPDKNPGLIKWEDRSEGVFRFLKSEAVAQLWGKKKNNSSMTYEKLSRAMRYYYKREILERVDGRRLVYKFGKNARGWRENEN
# Procedure, shortened: as §1
# SPI1 = SPI1 (Homo sapiens, UniProt P17947 1-270); conditions: protein: recombinant; tags: N-terminal GST; dsDNA, one strand shown
# Procedure, shortened: as §1
# SPIB = SPIB (Homo sapiens, UniProt Q01892 1-262); conditions: protein: recombinant; tags: N-terminal GST; dsDNA, one strand shown
# Procedure, shortened: as §1
# ELK3 = biological target: T6, ELK3 (Homo sapiens, UniProt P41970 1-407); conditions: protein: recombinant; tags: N-terminal GST; dsDNA, one strand shown
# T6 sequence: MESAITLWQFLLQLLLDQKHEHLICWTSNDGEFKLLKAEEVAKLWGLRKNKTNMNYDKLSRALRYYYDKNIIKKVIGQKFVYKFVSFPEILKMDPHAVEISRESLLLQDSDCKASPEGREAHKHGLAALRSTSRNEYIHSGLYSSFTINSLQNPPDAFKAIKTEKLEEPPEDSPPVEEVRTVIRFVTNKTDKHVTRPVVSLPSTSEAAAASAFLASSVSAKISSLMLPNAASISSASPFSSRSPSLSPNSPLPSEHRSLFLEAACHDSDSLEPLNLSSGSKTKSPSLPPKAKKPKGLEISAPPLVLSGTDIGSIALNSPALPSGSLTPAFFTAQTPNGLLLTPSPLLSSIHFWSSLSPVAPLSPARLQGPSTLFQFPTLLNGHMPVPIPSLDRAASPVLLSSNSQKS
# Procedure, shortened: as §1
# FEV = biological target: T7, FEV (Homo sapiens, UniProt Q99581 1-238); conditions: protein: recombinant; tags: N-terminal GST; dsDNA, one strand shown
# T7 sequence: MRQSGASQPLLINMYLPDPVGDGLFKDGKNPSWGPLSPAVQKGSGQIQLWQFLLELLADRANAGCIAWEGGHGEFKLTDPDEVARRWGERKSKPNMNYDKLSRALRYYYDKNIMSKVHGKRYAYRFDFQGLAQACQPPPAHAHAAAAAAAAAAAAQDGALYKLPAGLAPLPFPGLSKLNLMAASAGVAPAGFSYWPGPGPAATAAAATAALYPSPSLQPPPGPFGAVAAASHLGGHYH
# Procedure, shortened: as §1
# ETV5 = ETV5 (Homo sapiens, UniProt P41161 1-510); conditions: protein: recombinant; tags: N-terminal GST; dsDNA, one strand shown
# Procedure, shortened: as §1
# HSF1 = HSF1 (Homo sapiens, UniProt Q00613 1-529); conditions: protein: recombinant; tags: N-terminal GST; chain copies: 3; dsDNA, one strand shown
# Procedure, shortened: as §1
# SPIC = biological target: T8, SPIC (Homo sapiens, UniProt Q8N5J4 1-248); conditions: protein: recombinant; tags: N-terminal GST; dsDNA, one strand shown
# T8 sequence: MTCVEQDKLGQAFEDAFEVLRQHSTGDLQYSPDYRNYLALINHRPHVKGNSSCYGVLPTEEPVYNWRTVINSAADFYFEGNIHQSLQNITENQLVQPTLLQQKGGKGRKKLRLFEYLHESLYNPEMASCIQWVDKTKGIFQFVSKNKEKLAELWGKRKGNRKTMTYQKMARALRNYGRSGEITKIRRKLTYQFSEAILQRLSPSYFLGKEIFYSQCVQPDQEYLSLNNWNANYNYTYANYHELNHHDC
# Procedure, shortened: as §1
# ELF4 = ELF4 (Homo sapiens, UniProt Q99607 1-663); conditions: protein: recombinant; tags: N-terminal GST; dsDNA, one strand shown
# Procedure, shortened: as §1
# ELK4 = biological target: T9, ELK4 (Homo sapiens, UniProt P28324-2 1-405); conditions: protein: recombinant; tags: N-terminal GST; dsDNA, one strand shown
# T9 sequence: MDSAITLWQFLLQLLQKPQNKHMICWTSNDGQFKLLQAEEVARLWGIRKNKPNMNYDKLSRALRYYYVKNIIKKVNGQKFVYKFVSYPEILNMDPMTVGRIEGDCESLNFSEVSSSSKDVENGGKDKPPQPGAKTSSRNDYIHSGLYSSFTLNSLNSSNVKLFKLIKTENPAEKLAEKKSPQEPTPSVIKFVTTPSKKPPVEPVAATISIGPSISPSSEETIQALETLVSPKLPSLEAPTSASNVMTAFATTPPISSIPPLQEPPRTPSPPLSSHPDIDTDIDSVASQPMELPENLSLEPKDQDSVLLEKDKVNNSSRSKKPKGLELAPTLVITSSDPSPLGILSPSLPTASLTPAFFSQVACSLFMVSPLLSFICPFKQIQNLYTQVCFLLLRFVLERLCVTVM
# Procedure, shortened: as §1
# ETV2 = biological target: T10, ETV2 (Homo sapiens, UniProt O00321 1-342); conditions: protein: recombinant; tags: N-terminal GST; dsDNA, one strand shown
# T10 sequence: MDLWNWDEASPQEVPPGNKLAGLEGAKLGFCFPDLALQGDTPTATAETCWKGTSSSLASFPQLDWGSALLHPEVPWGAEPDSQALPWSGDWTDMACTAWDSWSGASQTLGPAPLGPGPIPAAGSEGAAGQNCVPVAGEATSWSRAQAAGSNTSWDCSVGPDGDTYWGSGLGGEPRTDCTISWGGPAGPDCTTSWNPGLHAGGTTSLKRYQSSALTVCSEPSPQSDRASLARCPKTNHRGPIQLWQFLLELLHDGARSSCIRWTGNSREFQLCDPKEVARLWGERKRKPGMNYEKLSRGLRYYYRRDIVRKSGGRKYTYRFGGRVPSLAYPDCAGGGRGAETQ
# Procedure, shortened: as §1
# ELF3 = biological target: T11, ELF3 (Homo sapiens, UniProt P78545 1-371); conditions: protein: recombinant; tags: N-terminal GST; dsDNA, one strand shown
# T11 sequence: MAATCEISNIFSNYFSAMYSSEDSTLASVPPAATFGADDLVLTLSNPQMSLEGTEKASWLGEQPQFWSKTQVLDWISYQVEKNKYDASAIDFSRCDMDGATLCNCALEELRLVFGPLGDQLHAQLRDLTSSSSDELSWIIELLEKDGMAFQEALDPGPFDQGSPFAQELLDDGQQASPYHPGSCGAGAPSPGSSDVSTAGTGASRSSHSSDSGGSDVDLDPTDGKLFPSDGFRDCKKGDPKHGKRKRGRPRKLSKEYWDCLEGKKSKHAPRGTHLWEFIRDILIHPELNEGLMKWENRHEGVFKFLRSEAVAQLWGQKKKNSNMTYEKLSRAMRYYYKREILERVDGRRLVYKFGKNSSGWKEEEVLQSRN
# Procedure, shortened: as §1
# CRX = CRX (Homo sapiens, UniProt O43186 1-299); conditions: protein: recombinant; tags: N-terminal GST; dsDNA, one strand shown
# Procedure, shortened: as §1
# ETV1 = ETV1 (Homo sapiens, UniProt P50549 1-477); conditions: protein: recombinant; tags: N-terminal GST; dsDNA, one strand shown
# Procedure, shortened: as §1
# ETV1, sequence (P50549 whole entry): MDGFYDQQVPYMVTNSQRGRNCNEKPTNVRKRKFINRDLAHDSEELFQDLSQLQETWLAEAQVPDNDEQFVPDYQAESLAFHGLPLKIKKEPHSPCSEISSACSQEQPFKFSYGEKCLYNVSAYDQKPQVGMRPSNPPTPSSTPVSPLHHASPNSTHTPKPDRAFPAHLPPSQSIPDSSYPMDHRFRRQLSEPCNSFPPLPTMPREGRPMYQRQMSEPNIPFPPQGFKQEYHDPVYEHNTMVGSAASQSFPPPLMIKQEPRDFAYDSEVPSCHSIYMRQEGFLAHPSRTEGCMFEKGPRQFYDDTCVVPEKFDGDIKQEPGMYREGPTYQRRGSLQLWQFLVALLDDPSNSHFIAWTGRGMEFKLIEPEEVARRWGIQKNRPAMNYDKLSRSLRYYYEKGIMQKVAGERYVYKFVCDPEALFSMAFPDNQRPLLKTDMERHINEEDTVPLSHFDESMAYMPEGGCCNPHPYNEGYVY
# ETV5, sequence (P41161 whole entry): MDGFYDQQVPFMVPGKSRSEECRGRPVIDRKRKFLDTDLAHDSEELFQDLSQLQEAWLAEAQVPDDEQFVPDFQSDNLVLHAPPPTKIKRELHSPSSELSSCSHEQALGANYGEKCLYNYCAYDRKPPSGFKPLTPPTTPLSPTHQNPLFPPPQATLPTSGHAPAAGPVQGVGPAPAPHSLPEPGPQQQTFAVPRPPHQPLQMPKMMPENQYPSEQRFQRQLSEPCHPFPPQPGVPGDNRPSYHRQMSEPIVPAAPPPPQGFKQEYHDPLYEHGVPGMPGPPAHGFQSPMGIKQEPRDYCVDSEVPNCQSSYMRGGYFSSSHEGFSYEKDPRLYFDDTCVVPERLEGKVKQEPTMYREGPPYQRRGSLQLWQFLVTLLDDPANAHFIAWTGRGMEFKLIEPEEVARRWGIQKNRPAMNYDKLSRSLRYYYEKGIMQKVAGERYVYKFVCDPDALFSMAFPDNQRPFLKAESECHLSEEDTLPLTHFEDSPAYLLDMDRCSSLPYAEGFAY
# SPIB, sequence (Q01892 whole entry): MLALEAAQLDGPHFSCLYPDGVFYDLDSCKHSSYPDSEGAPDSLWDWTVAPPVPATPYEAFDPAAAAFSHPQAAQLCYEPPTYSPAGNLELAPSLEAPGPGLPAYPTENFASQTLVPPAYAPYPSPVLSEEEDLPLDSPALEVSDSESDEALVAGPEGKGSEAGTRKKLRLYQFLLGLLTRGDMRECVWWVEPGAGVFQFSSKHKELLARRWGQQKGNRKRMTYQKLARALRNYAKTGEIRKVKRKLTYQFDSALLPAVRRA
# ELF1, sequence (P32519 whole entry): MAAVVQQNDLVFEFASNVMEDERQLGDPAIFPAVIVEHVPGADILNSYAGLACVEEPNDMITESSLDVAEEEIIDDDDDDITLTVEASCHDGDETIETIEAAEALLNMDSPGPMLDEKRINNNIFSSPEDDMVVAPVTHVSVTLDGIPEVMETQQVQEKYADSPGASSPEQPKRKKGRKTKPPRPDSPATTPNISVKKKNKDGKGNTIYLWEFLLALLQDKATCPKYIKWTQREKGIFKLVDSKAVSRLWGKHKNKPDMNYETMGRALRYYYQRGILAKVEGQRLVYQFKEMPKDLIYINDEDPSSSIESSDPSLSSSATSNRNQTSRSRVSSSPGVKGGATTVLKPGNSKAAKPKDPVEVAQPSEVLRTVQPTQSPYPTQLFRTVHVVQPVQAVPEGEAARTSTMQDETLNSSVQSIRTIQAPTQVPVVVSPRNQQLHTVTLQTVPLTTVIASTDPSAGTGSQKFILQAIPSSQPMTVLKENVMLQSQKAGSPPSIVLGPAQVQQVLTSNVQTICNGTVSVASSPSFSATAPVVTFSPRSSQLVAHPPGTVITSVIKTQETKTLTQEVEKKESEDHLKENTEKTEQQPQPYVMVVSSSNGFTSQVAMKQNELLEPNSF
# CRX, sequence (O43186 whole entry): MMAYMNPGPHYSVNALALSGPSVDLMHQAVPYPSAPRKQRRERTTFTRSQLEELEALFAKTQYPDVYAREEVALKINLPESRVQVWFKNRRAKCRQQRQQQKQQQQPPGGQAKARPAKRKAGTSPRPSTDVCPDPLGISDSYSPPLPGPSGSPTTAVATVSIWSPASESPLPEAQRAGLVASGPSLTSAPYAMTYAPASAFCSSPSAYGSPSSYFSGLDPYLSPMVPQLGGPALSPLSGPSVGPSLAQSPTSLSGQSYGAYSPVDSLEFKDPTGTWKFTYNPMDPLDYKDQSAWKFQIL
# HSF1, sequence (Q00613 whole entry): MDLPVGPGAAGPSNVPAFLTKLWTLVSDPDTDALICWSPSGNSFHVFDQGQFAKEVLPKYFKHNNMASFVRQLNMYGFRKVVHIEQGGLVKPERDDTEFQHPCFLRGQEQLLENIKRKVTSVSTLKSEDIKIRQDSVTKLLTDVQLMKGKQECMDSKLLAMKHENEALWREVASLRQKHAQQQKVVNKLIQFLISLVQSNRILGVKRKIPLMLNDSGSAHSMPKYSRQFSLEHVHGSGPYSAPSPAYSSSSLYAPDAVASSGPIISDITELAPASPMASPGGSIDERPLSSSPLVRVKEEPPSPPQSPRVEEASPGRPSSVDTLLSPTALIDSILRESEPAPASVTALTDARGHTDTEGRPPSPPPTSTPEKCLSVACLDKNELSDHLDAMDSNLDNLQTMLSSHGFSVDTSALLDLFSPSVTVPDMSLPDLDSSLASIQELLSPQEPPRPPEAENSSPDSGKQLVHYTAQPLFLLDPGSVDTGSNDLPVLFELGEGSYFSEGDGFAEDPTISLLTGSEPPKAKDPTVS
# ELF4, sequence (Q99607 whole entry): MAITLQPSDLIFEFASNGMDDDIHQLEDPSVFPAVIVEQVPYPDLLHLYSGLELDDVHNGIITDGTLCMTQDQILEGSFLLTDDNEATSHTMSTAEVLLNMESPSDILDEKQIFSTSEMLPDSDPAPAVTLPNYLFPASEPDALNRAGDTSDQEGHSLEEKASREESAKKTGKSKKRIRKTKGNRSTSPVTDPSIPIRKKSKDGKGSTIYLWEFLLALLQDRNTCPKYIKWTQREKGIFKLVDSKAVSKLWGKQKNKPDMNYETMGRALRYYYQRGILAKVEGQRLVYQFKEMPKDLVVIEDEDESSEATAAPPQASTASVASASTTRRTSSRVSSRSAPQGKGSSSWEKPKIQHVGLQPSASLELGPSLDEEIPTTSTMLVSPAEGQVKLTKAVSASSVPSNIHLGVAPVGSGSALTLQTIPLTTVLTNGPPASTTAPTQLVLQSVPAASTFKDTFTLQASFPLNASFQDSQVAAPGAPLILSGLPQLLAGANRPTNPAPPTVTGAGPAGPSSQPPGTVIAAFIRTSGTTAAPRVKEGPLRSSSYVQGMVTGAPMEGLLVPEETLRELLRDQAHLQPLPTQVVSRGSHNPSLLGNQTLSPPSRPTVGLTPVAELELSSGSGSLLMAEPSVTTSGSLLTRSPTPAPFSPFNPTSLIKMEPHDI
sequence,measurement,setting,value
TTAAGT,binding signal,FLI1,"1.06 fold enrichment (6-mer frequency, TF over GST control)"
same,binding signal,ELK1,"1.3 fold enrichment (6-mer frequency, TF over GST control)"
same,binding signal,GABPA,"1.16 fold enrichment (6-mer frequency, TF over GST control)"
same,binding signal,ERG,"1.17 fold enrichment (6-mer frequency, TF over GST control)"
same,binding signal,ELF1,"1.19 fold enrichment (6-mer frequency, TF over GST control)"
same,binding signal,EHF,"1.15 fold enrichment (6-mer frequency, TF over GST control)"
same,binding signal,SPI1,"1.06 fold enrichment (6-mer frequency, TF over GST control)"
same,binding signal,SPIB,"1.2 fold enrichment (6-mer frequency, TF over GST control)"
same,binding signal,ELK3,"1.23 fold enrichment (6-mer frequency, TF over GST control)"
same,binding signal,FEV,"1.11 fold enrichment (6-mer frequency, TF over GST control)"
same,binding signal,ETV5,"1.15 fold enrichment (6-mer frequency, TF over GST control)"
same,binding signal,HSF1,"2 fold enrichment (6-mer frequency, TF over GST control)"
same,binding signal,SPIC,"1.25 fold enrichment (6-mer frequency, TF over GST control)"
same,binding signal,ELF4,"1.16 fold enrichment (6-mer frequency, TF over GST control)"
same,binding signal,ELK4,"1.03 fold enrichment (6-mer frequency, TF over GST control)"
same,binding signal,ETV2,"1.14 fold enrichment (6-mer frequency, TF over GST control)"
same,binding signal,ELF3,"1.26 fold enrichment (6-mer frequency, TF over GST control)"
same,binding signal,CRX,"3.27 fold enrichment (6-mer frequency, TF over GST control)"
same,binding signal,ETV1,"1.16 fold enrichment (6-mer frequency, TF over GST control)"
